Laboratory results: PubChem BioAssay AID1159580 (chemical genetic matrix, 2015)
The campaign covered roughly 5,500 compounds. About 2,000 (36%) were called active. Inconclusive results (about 18%) are left out. Cut-off read from the data, not from the text of the source: active = normalized growth mostly below about 0.91 (no sharp cut-off); inconclusive = no clear call, values can overlap the other calls; inactive = mostly above about 0.92. Some of the results follow.

Experiment: chemical genetic growth profiling, strain panel (AID 1159580);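 note: tested at 20 µM; growth read once vehicle control cultures reached saturation at 30 °C; 1 = growth at the plate median or of vehicle wells; lower values mean less growth of the strain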
Settings: S. cerevisiae deletion strains, growth OD
[1] = locus YHR030C, strain SLT2, stronger effect = lower value

Measured: normalized growth

Cc1cc(C)cc(N2C(=O)CC(Sc3ccccc3C(=O)O)C2=O)c1 (configuration not stated)
inactive: locus YAL013W, strain DEP1, stronger effect = lower value 0.955 | locus YBR229C, strain ROT2, stronger effect = lower value 0.987 | locus YDL101C, strain DUN1, stronger effect = lower value 0.953 | locus YDR150W, strain NUM1, stronger effect = lower value 0.945 | locus YEL061C, strain CIN8, stronger effect = lower value 0.961 | locus YGR078C, strain PAC10, stronger effect = lower value 1 | locus YHR087W, strain rtc3, stronger effect = lower value 0.987 | locus YJR075W, strain HOC1, stronger effect = lower value 1.01 | locus YLR058C, strain SHM2 (second series), stronger effect = lower value 0.995 | locus YMR219W, strain ESC1, stronger effect = lower value 0.996 | locus YMR263W, strain SAP30, stronger effect = lower value 0.928 | locus YNL322C, strain KRE1, stronger effect = lower value 1 | locus YPL055C, strain LGE1, stronger effect = lower value 0.876
active: locus YDL134C, strain PPH21, stronger effect = lower value 0.773 | [1] 0.668 | locus YJL187C, strain SWE1, stronger effect = lower value 0.894 | locus YJR043C, strain POL32, stronger effect = lower value 0.789 | locus YKL190W, strain CNB1, stronger effect = lower value 0.771 | locus YLR039C, strain RIC1, stronger effect = lower value 0.109 | locus YLR085C, strain ARP6, stronger effect = lower value 0.619 | locus YLR262C, strain YPT6, stronger effect = lower value 0.12 | locus YML094W, strain GIM5, stronger effect = lower value 0.849 | locus YNL153C, strain GIM3, stronger effect = lower value 0.876 | locus YNL298W, strain CLA4 (second series), stronger effect = lower value 0.711 | locus YNR030W, strain Alg12, stronger effect = lower value 0.078 | locus YOL006C, strain TOP1, stronger effect = lower value 0.27 | locus YPL241C, strain CIN2, stronger effect = lower value 0.0797 | locus YPR135W, strain CTF4, stronger effect = lower value 0.222

CN(C)C(=N)N=C(N)N
inactive: locus YAL021C, strain ccr4, stronger effect = lower value 1.01 | locus YAL026C, strain drs2, stronger effect = lower value 1.02 | locus YAL030W, strain snc1, stronger effect = lower value 0.997 | locus YBL061C, strain skt5, stronger effect = lower value 1.03 | locus YBR009C, strain hhf1, stronger effect = lower value 0.966 | locus YBR023C, strain chs3, stronger effect = lower value 1.02 | locus YBR171W, strain sec66, stronger effect = lower value 1.01 | locus YBR231C, strain swc5, stronger effect = lower value 0.997 | locus YBR279W, strain paf1, stronger effect = lower value 1.03 | locus YCL011C, strain gbp2, stronger effect = lower value 1.01 | locus YCL016C, strain dcc1, stronger effect = lower value 1.04 | locus YCL061C, strain MRC1, stronger effect = lower value 0.995 | locus YCL069W, strain vba3, stronger effect = lower value 1 | locus YCR088W, strain abp1, stronger effect = lower value 1.01 | locus YDL005C, strain med2, stronger effect = lower value 1.02 | locus YDL040C, strain nat1, stronger effect = lower value 1 | locus YDR001C, strain nth1, stronger effect = lower value 1 | locus YDR069C, strain doa4, stronger effect = lower value 0.984 | locus YDR137W, strain rgp1, stronger effect = lower value 1.05 | locus YDR159W, strain sac3, stronger effect = lower value 0.893 | locus YDR195W, strain ref2 1.02 | locus YDR297W, strain sur2, stronger effect = lower value 0.998 | locus YDR334W, strain swr1, stronger effect = lower value 0.998 | locus YDR335W, strain msn5, stronger effect = lower value 1.03 | locus YDR392W, strain spt3, stronger effect = lower value 0.858 | locus YEL003W, strain gim4, stronger effect = lower value 0.985 | locus YEL037C, strain rad23, stronger effect = lower value 1.01 | locus YEL061C, strain CIN8 (second series), stronger effect = lower value 1 | locus YER015W, strain faa2, stronger effect = lower value 1.01 | locus YER016W, strain bim1, stronger effect = lower value 1.02 | locus YER111C, strain swi4, stronger effect = lower value 1.03 | locus YER155C, strain BEM2 (second series), stronger effect = lower value 0.867 | locus YFR010W, strain ubp6, stronger effect = lower value 0.978 | locus YGL167C, strain pmr1, stronger effect = lower value 0.999 | locus YGL173C, strain kem1, stronger effect = lower value 0.993 | locus YGL227W, strain vid30, stronger effect = lower value 0.996 | locus YGL240W, strain doc1, stronger effect = lower value 0.996 | locus YGL253W, strain hxk2, stronger effect = lower value 1.04 | locus YHR013C, strain ard1, stronger effect = lower value 1.01 | locus YHR027C, strain rpn1, stronger effect = lower value 0.986 | [1] 1.02 | locus YHR079C, strain IRE1, stronger effect = lower value 0.977 | locus YHR142W, strain chs7, stronger effect = lower value 1.02 | locus YJL092W, strain hpr5, stronger effect = lower value 0.997 | locus YJL095W, strain BCK1 (second series), stronger effect = lower value 1.01 | locus YJL095W, strain BCK1, stronger effect = lower value 0.987 | locus YJL115W, strain asf1, stronger effect = lower value 1.01 | locus YJL129C, strain trk1, stronger effect = lower value 1 | locus YJL154C, strain vps35, stronger effect = lower value 1 | locus YJL164C, strain tpk1, stronger effect = lower value 0.969 | locus YJL166W, strain qcr8, stronger effect = lower value 0.982 | locus YJR066W, strain TOR1, stronger effect = lower value 0.952 | locus YKL160W, strain elf1, stronger effect = lower value 1.04 | locus YKR026C, strain gcn3, stronger effect = lower value 1 | locus YKR091W, strain srl3, stronger effect = lower value 0.998 | locus YLL001W, strain dnm1, stronger effect = lower value 0.98 | locus YLL026W, stronger effect = lower value 1 | locus YLL041C, strain sdh2, stronger effect = lower value 0.998 | locus YLR027C, strain aat2, stronger effect = lower value 0.991 | locus YLR113W, strain HOG1, stronger effect = lower value 0.954 | locus YLR221C, strain rsa3, stronger effect = lower value 0.963 | locus YLR258W, strain gsy2, stronger effect = lower value 1.03 | locus YLR262C, strain YPT6 (second series), stronger effect = lower value 0.987 | locus YLR320W, strain mms22, stronger effect = lower value 0.93 | locus YLR342W, strain FKS1, stronger effect = lower value 0.996 | locus YLR357W, strain rsc2, stronger effect = lower value 1 | locus YLR370C, strain arc18, stronger effect = lower value 1.01 | locus YLR384C, strain iki3, stronger effect = lower value 0.99 | locus YML120C, strain ndi1, stronger effect = lower value 0.992 | locus YMR058W, strain fet3, stronger effect = lower value 1 | locus YMR125W, strain sto1, stronger effect = lower value 1.01 | locus YMR129W, stronger effect = lower value 0.992 | locus YMR205C, strain PFK2, stronger effect = lower value 0.985 | locus YMR231W, strain pep5, stronger effect = lower value 1 | locus YNL071W, strain lat1, stronger effect = lower value 0.995 | locus YNL183C, strain NPR1, stronger effect = lower value 0.923 | locus YNL209W, strain ssb2, stronger effect = lower value 1.02 | locus YNL248C, strain rpa49, stronger effect = lower value 1.02 | locus YNL322C, strain KRE1 (second series), stronger effect = lower value 1.02 | locus YNR049C, strain mso1, stronger effect = lower value 0.992 | locus YOR001W, strain rrp6, stronger effect = lower value 0.948 | locus YOR070C, strain gyp1, stronger effect = lower value 1.01 | locus YOR080W, strain dia2, stronger effect = lower value 1 | locus YOR083W, strain WHI5, stronger effect = lower value 0.975 | locus YOR106W, strain vam3, stronger effect = lower value 1.02 | locus YOR231W, strain MKK1, stronger effect = lower value 0.99 | locus YOR265W, strain rbl2, stronger effect = lower value 1.01 | locus YOR270C, strain vph1, stronger effect = lower value 0.929 | locus YOR290C, strain snf2, stronger effect = lower value 1.05 | locus YPL051W, strain arl3, stronger effect = lower value 1.05 | locus YPL078C, strain atp4, stronger effect = lower value 1.05 | locus YPL106C, strain sse1, stronger effect = lower value 1.09 | locus YPL240C, strain hsp82, stronger effect = lower value 1 | locus YPL256C, strain CLN2, stronger effect = lower value 0.961
